Experimental findings from PubChem BioAssay (NCATS) are described below.

The nature of experiment [1]: High-throughput drug toxicity screening in the BPDCN cell line Gen2.2 (AID 1224824; call rule not given here;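 note: cells exposed to compounds for 48 h before reading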). The following applies: Gen2.2 BPDCN cells; at 45.8 µM (top of the series) unless noted. The method in brief: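 Gen2.2 cells, 500 per well in phenol red-free RPMI with 10% FBS, exposed to compounds 48 h at 37 C, 5% CO2; viability by CellTiter-Glo luminescence. Percent activity scaled to DMSO (100%) and 9.2 uM bortezomib final (0%).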

Experiment [2] in a line: High-throughput drug toxicity screening in the BPDCN cell line Cal-1 (AID 1224825; call rule not given here). The following applies: Cal-1 BPDCN cell viability, qHTS; at 45.8 µM (top of the series) unless noted. The method in brief:
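500 Cal-1 cells/well, RPMI + glutamine + 10% FBS (phenol red-free); cpd added by pin tool; 48 h, 37C, 5% CO2; CTG 15 min RT, lumi read. Normalised: DMSO 100%, bortezomib 9.2 uM 0%.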
In general terms: qHTS replaces the single test concentration by a dilution series.

The nature of experiment [3]: qHTS assay for measurement of the activity of small molecule inhibitors on Zika virus induced Caspase-3 activity in human iPSC derived neural progenitor cells (hNPCs) (AID 1224857). Note: nearly all actives have a fitted effect of over 65% in size. Note: potency is the fitted concentration of half-maximal effect. The method in brief: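 After overnight (16–20 h) culture at 350 cells/well, hNPCs get compound, then ZIKV 2 FFU/cell one hour later. Six hours on, Caspase-Glo 3/7 is added and luminescence measured.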

Experiment [4] is described as follows: qHTS assay for measurement of the activity of small molecule inhibitors on Zika virus induced Caspase-3 activity in human astrocytoma cells (AID 1224859).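 Note: plate controls were ZIKV-infected untreated cells for no effect and uninfected cells for full effect.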 An outline of the steps: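 Inhibition of Zika-induced caspase-3/7 activity: SNB-19 cells, 1 h compound pretreatment, ZIKV 2 FFU/cell for 6 h at 37 C, Caspase-Glo luminescence read-out.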
Experiment [5] is described as follows: qHTS Screen of the MIPE 4.0 Collection Against Ewings Sarcoma (RDES) (AID 1259252). Note: nearly all actives have a fitted effect of over 35% in size. Note: potency is the fitted concentration of half-maximal effect. An outline of the steps: (§1)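 CellTiter-Glo luminescence after 48 h compound exposure (titration) gave viability; percent activity used DMSO-treated cells as no inhibition and medium-only wells as full inhibition. Cells grown in RPMI/5% FBS, dosed 4 h post-seeding.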
Experiment [6] is described as follows: qHTS Screen of the MIPE 4.0 Collection Against Ewings Sarcoma (EW8) (AID 1259255).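 For viability: 100% = DMSO-treated cells and 0% = medium-only wells without cells.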 Note: nearly all actives have a fitted effect of over 35% in size. Note: potency is the fitted concentration of half-maximal effect. The method in brief: as §1
Experiment [7] can be described thus: qHTS Screen of the MIPE 4.0 Collection Against Ewings Sarcoma (TC32) (AID 1259256). Note: nearly all actives have a fitted effect of over 45% in size. Note: potency is the fitted concentration of half-maximal effect. The method in brief: as §1
The nature of experiment [8]: Identifying Small Molecule Inhibitors of Pancreatic Cancer Stem Cells (SN12C, Adherent) (AID 1259358).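 Note: cell survival measured after 48 h of compound exposure.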 The method in brief: (§2)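 Cytotoxicity read by CellTiter-Glo luminescence after 48 h compound exposure at 37C; percent activity scaled between DMSO-treated cells and cell-free wells. Spheroid formats used cells pre-formed 14 days in stem cell media on hydrogel.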
A short description of experiment [9]: Identifying Small Molecule Inhibitors of Pancreatic Cancer Stem Cells (SN12C, Spheroid) (AID 1259360).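 Note: 100% = DMSO-treated cells and 0% = wells without cells.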 To be noted: Potency: SN12C spheroid viability. The method in brief: as §2
The nature of experiment [10]: Identifying Small Molecule Inhibitors of Pancreatic Cancer Stem Cells (A278, Adherent) (AID 1259361).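 Note: 100% = DMSO-treated cells and 0% = cell-free media-only wells; nearly all actives have a fitted effect of over 35% in size.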 The method in brief: as §2
Experiment [11] is described as follows: P-glycoprotein substrates identified in KB-3-1 adenocarcinoma cell line, qHTS therapeutic library screen (AID 1346986). Note: nearly all actives have a fitted effect of over 60% in size. To be noted: KB-3-1 parental cells viability, CellTiter-Glo, 72 h; at 44.5 µM (top of the series). The method in brief: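 Cells seeded 500/well in DMEM/10% FCS; compounds pinned in dose-response; 72 h incubation; CellTiter-Glo added, 5 min, luminescence. KB-8-5-11 run ±tariquidar to test reversal of P-gp resistance.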

Experiment [12] is described as follows: P-glycoprotein substrates identified in KB-8-5-11 adenocarcinoma cell line, qHTS therapeutic library screen (AID 1346987). Note: nearly all actives have a fitted effect of over 65% in size. Note: potency is the fitted concentration of half-maximal effect. The method in brief:
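Steps: plate 500 KB-8-5-11 cells/well in DMEM + 10% FCS (colchicine removed); pin compounds in dose-response; incubate 72 h, 37 degree C, 5% CO2; add CellTiter-Glo, 5 min; read luminescence.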

Experiment [13] has as its target Atrial natriuretic peptide receptor 1 (Homo sapiens) (UniProt P16066). Briefly: Natriuretic polypeptide receptor (hNpr1) antagonism - Pilot screen (AID 1347049; calls by dose curve;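 note: agonist-evoked cGMP luminescence read 20 min after hNppA addition; % is set by controls: 0 for no effect and ±100 for the full control effect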). An outline of the steps: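 Readout is cGMP-driven firefly luciferase luminescence in HEK293 cells carrying hNpr1 and a PDE5-domain GloSensor, read before and 20 min after 0.1 nM hNppA stimulation. Cells had 2% substrate reagent for 2 h and test compound for 30 min.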

Experiment [14] can be described thus: qHTS assay to identify small molecule inhibitors of chordoma cells - UCH-1 (AID 1259355). Note: % is set by controls: 0 for no effect and ±100 for the full control effect; nearly all actives have a fitted effect of over 55% in size. The method in brief:
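Seed 800 cells per well; incubate overnight at 37 C, 5% CO2. Add test compounds (15 concentrations), then the auranofin–topoisomerase-agent combination. Incubate 48hr, add CellTiter-Glo, wait 30min, read luminescence.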

The nature of experiment [15]: qHTS assay to identify small molecule inhibitors of chordoma cells - UCH-2 (AID 1259356). Note: % is set by controls: 0 for no effect and ±100 for the full control effect.
Experiment [16] can be described thus: qHTS Screen of the MIPE 4.0 Collection Against Ewings Sarcoma (TC71) (AID 1259253). Note: nearly all actives have a fitted effect of over 40% in size. Note: potency is the fitted concentration of half-maximal effect. The method in brief:
as §1

Experiment [17] addresses Atrial natriuretic peptide receptor 2 (Homo sapiens) (UniProt P20594). The experiment can be described thus: Natriuretic polypeptide receptor (hNpr2) antagonism - Pilot subtype selectivity assay (AID 1347050; calls by dose curve; note: % is set by controls: 0 for no effect and ±100 for the full control effect). The method in brief: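 Pilot selectivity screen against hNpr2: HEK293 cGMP-sensor cells are treated with LOPAC1280 compounds, then with hNppC peptide at 1 nM final. The cGMP-driven luminescence change over 20 min at room temperature is the read-out.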

“And” between values parts separate entries of the source, which are not always exact repeats. Equal entries are not always repeated. Inconclusive results are not listed. Some structures have more than one record in an assay (separate samples or runs), and their calls can disagree. The source made the active and inactive calls. Unless noted, calls come from the whole dose curve; as a rule, active = well fitted curve in the direction sought with a large enough effect; inconclusive = small, poorly fitted or top-dose-only effect, or another doubt; inactive = no such curve, though single readings can be large; an effect the other way counts as inactive or inconclusive.

Sequence of Atrial natriuretic peptide receptor 1 (Homo sapiens) (P16066 whole entry, looked up): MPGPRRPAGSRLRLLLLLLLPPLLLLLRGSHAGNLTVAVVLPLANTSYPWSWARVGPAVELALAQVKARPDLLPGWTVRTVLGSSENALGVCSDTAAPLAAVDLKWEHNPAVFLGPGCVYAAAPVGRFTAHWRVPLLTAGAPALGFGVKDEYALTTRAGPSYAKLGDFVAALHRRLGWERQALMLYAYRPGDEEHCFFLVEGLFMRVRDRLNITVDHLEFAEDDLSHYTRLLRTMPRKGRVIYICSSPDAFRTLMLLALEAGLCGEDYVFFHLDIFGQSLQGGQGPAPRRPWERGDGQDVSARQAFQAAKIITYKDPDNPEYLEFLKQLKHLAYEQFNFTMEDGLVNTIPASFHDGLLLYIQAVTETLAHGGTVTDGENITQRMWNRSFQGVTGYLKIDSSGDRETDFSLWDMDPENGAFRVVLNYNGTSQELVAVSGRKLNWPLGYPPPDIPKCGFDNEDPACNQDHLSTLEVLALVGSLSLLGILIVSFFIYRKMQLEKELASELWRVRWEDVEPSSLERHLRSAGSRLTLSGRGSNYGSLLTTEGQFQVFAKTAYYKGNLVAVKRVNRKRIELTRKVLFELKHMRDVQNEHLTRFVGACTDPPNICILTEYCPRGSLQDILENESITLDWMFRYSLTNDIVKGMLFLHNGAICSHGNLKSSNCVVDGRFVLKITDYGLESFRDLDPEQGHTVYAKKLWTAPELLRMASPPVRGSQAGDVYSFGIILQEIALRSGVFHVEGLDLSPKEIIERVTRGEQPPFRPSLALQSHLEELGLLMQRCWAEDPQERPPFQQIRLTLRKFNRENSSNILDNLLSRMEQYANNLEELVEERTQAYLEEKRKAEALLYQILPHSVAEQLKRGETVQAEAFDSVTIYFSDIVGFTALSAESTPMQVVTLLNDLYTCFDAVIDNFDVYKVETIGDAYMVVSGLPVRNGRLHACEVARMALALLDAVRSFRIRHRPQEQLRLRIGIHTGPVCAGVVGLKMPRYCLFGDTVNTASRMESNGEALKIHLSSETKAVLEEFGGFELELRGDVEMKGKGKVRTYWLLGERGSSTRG
Sequence of Atrial natriuretic peptide receptor 2 (Homo sapiens) (P20594 whole entry, looked up): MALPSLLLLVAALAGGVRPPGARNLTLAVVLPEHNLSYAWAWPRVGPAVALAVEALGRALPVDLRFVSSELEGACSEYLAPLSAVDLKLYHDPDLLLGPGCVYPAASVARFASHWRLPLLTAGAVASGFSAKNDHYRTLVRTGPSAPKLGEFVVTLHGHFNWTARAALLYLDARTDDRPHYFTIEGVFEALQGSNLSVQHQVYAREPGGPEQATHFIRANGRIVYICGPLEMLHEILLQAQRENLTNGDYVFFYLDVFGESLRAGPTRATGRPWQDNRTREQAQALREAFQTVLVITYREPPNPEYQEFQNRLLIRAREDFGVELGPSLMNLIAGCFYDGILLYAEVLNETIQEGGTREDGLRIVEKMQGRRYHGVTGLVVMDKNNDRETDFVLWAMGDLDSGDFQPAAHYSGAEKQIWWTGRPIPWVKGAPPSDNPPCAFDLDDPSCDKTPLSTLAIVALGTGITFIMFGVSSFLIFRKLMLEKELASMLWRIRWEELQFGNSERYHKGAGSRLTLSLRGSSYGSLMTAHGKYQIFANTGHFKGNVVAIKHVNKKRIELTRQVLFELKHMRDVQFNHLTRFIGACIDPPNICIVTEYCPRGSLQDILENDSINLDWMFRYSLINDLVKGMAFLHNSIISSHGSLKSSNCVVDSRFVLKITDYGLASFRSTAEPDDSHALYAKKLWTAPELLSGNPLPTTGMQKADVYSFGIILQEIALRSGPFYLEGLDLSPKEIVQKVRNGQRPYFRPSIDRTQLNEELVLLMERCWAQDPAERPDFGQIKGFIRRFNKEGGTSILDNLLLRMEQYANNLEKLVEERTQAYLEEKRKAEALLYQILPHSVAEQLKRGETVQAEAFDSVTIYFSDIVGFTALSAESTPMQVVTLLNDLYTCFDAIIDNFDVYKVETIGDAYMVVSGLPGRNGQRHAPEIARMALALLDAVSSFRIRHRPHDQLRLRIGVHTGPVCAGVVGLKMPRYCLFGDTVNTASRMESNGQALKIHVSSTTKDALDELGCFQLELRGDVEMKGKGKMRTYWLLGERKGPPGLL

For `CCN(CC)CCn1c(=O)c(Cc2ccc(OC)cc2)nc2ccccc21`, the cell viability, % of control (lower = more cytotoxic) in [1] was determined as 115%. Moreover, the viability (% of control) in experiment [2] turned out to be 94.1%. The Potency result in [3], in [4], in [5], in [6], in experiment [7] and in experiment [8] was “inactive” throughout. In addition, the Potency entry in [9], in experiment [12] and in experiment [13] was “inactive” each time. The IC50 (viability decrease) entry in experiment [10] is “inactive”. For the same compound, the outcome in experiment [11] was inactive.

Consider `CCOC(=O)[C@H](CCc1ccccc1)N[C@H]1CS[C@H](c2cccs2)CN(CC(=O)O)C1=O`, for which the cell viability, % of control (lower = more cytotoxic) in experiment [1] was 189%. In addition, the viability (% of control) in experiment [2] was 14%. Further, the Potency result in experiment [3], in experiment [4], in experiment [14], in experiment [15] and in experiment [12] was “inactive” in each case. Moreover, the Potency in experiment [5] is 4.18 µM (active); in experiment [6], 5.9 µM (active); in experiment [7], 4.18 µM (active).

In the case of `CNCC[C@H](Oc1cccc2ccccc12)c1cccs1`, the cell viability, % of control (lower = more cytotoxic) in experiment [1] amounted to 8.39%. Also, the viability (% of control) in experiment [2] was determined as 39.6%. Moreover, the Potency entry in experiment [3] was “inactive and 23.5 µM (active)”; in experiment [5], 2.35 µM (active); in experiment [16], 2.64 µM (active); in experiment [6] it was 7.43 µM (active); in [7], 5.26 µM (active). Besides, the Potency entry in experiment [4] and in [12] was “inactive” each time.

For `CCOC(=O)[C@H](CCc1ccccc1)N[C@H]1CCc2ccccc2N(CC(=O)O)C1=O`, the cell viability, % of control (lower = more cytotoxic) in experiment [1] was found to be 22.7%. The viability (% of control) in experiment [2] was found to be 22.3%. The Potency result in experiment [3], in experiment [4], in experiment [14] and in experiment [15] was “inactive” throughout. The Potency in experiment [5] is 23.5 µM (active); in experiment [6] it was 23.5 µM (active); in [7], 23.5 µM (active); in experiment [12], “inactive and 23.5 µM (active)”.

On to `CNC1CCCN(c2c(F)cc3c(=O)c(C(=O)O)cn(C4CC4)c3c2OC)C1` (stereo not drawn), for which the cell viability, % of control (lower = more cytotoxic) in [1] amounted to 106%. Moreover, in [2], the viability (% of control) came out at 32.3%. Also, the Potency entry in experiment [3], in [4], in experiment [14], in [15] and in experiment [12] was “inactive” in each case. Moreover, the Potency in experiment [5] was 14.8 µM (active); in experiment [16], 18.7 µM (active); in experiment [7], 20.9 µM (active). Further, the result in [11] was inactive.

For the compound `O=P(O)(O)C(O)(Cc1cccnc1)P(=O)(O)O`, in experiment [1], the cell viability, % of control (lower = more cytotoxic) turned out to be 147%. In experiment [2], the viability (% of control) turned out to be 125%. Also, the Potency entry in experiment [3], in [4], in experiment [5], in [6], in experiment [7] and in [14] was “inactive” each time. Further, the Potency result in experiment [15] and in experiment [12] was “inactive” throughout.

For the compound `COc1ccc2c(c1)c(CC(=O)OCC(=O)O)c(C)n2C(=O)c1ccc(Cl)cc1`, in [1], the cell viability, % of control (lower = more cytotoxic) was 144%. Also, the viability (% of control) in [2] worked out at 119%. The Potency entry in experiment [3], in experiment [4], in experiment [5], in [16], in [6] and in experiment [7] was “inactive” each time. Moreover, in [12], the Potency result was “inactive”.

Consider `CCN1CCCC1CNC(=O)c1cc(S(N)(=O)=O)ccc1OC` (stereo not drawn), for which the cell viability, % of control (lower = more cytotoxic) in experiment [1] is 128%. For the same compound, the viability (% of control) in [2] was found to be 82.8%. In addition, the Potency result in [3], in experiment [4], in [5], in [6], in experiment [12] and in [13] was “inactive” throughout. Further, the Potency result in experiment [17] was “inactive”. In [16], the Potency was 16.6 µM (active). For the same compound, the outcome in experiment [11] was inactive.

Consider `O=C(O)c1cn(C2CC2)c2cc(N3CCNCC3)c(F)cc2c1=O`, for which, in experiment [1], the cell viability, % of control (lower = more cytotoxic) worked out at 138%. The viability (% of control) in experiment [2] is 103%. Further, the Potency result in experiment [3], in experiment [4], in experiment [5], in [6], in experiment [7] and in experiment [14] was “inactive” each time. In experiment [12], the Potency result is “inactive”. Moreover, the result in experiment [11] was inactive.
